# Laboratory results: article PMC7862700, “An all-to-all approach to the identification of sequence-specific readers for epigenetic DNA modifications on cytosine”
# How the values were obtained:
# Test in all cases: DAPPL (digital affinity profiling via proximity ligation, sequencing); 10 mM Tris-HCl pH 7.5, 50 mM NaCl, 1 mM DTT, 4% glycerol, room temperature, 30 min; GST-TFs on glutathione beads, 16-mer random dsDNA library, 0.1% formaldehyde crosslink after washing; high values mean tight binding
# [1] = target: T1, FLI1 (Homo sapiens, UniProt Q01543 1-452); conditions: protein: recombinant; tags: N-terminal GST; dsDNA, one strand shown
# T1 sequence: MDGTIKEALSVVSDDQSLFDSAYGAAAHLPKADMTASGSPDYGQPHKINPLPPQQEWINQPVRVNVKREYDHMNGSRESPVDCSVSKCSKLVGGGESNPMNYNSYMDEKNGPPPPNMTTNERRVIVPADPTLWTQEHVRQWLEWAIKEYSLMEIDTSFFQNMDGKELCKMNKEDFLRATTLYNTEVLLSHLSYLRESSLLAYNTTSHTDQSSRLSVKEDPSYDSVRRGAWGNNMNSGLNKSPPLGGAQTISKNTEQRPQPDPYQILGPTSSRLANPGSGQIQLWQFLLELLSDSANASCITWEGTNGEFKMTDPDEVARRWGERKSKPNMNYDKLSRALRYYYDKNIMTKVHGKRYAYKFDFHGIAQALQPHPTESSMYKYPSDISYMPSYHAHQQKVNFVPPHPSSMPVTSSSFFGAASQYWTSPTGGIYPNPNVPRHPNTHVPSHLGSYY
# Method in brief: (§1)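 Each value of binding signal is a hexamer's read frequency for a factor divided by the same hexamer's frequency in the tag-only sample. Barcoded, bead-captured GST fusions of human transcription factors made in yeast were pooled with that sample and incubated with 200 nmole of a random double-stranded 16-mer DNA library in Tris/NaCl/DTT/glycerol buffer at room temperature for 30 min. Washing, 0.1% formaldehyde crosslinking, proximity ligation, PCR and Illumina NextSeq500 sequencing followed.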
# [2] = target: T2, ELK1 (Homo sapiens, UniProt P19419 1-428); conditions: protein: recombinant; tags: N-terminal GST; dsDNA, one strand shown
# T2 sequence: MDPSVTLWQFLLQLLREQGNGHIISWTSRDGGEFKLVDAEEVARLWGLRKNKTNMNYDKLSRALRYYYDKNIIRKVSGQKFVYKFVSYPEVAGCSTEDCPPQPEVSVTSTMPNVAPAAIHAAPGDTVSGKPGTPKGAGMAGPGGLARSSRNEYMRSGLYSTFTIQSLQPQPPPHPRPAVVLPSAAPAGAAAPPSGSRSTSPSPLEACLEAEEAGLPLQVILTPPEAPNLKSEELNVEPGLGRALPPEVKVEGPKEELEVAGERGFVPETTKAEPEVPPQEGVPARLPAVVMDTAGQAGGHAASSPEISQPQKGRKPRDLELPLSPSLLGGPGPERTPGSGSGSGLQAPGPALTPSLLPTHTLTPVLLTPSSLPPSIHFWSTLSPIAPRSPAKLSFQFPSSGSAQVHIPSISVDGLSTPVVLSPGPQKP
# Method in brief: as §1
# [3] = target: T3, GABPA (Homo sapiens, UniProt Q06546 1-454); conditions: protein: recombinant; tags: N-terminal GST; dsDNA, one strand shown
# T3 sequence: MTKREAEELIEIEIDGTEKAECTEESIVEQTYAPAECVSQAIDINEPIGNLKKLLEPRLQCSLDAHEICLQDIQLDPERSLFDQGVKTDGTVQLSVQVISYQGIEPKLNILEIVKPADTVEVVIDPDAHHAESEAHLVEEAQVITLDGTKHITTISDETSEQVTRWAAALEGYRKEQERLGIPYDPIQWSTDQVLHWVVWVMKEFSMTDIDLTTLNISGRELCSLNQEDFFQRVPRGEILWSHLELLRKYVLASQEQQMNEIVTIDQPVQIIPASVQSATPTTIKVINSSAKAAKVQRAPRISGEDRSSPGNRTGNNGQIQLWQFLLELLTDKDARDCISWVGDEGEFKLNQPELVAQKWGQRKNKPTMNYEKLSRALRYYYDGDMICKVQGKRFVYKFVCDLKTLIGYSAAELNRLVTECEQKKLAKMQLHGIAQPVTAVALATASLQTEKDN
# Method in brief: as §1
# [4] = target: T4, ERG (Homo sapiens, UniProt P11308 1-479); conditions: protein: recombinant; tags: N-terminal GST; dsDNA, one strand shown
# T4 sequence: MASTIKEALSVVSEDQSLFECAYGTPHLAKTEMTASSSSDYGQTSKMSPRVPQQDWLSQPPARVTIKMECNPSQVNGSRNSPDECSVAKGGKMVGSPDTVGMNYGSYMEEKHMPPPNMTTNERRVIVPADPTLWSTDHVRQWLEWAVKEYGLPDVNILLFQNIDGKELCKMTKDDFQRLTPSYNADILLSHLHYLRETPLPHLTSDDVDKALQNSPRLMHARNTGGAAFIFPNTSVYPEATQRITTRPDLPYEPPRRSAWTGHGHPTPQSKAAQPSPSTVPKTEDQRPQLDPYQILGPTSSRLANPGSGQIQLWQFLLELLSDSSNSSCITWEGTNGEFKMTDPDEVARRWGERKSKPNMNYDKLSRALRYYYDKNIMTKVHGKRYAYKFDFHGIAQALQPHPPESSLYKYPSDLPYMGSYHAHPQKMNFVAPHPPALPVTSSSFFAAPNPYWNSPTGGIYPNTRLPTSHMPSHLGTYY
# Method in brief: as §1
# [5] = target: ELF1 (Homo sapiens, UniProt P32519 1-619); conditions: protein: recombinant; tags: N-terminal GST; dsDNA, one strand shown
# Method in brief: as §1
# [6] = target: T5, EHF (Homo sapiens, UniProt Q9NZC4 1-300); conditions: protein: recombinant; tags: N-terminal GST; dsDNA, one strand shown
# T5 sequence: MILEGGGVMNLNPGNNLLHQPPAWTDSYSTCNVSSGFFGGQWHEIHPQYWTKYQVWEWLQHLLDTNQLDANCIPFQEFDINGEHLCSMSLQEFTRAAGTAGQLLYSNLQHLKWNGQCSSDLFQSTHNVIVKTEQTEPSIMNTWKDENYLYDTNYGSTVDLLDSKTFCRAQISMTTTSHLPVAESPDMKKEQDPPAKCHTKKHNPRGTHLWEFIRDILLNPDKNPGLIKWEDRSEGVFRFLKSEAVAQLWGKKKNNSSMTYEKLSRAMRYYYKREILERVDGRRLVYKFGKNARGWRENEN
# Method in brief: as §1
# [7] = target: SPI1 (Homo sapiens, UniProt P17947 1-270); conditions: protein: recombinant; tags: N-terminal GST; dsDNA, one strand shown
# Method in brief: as §1
# [8] = target: SPIB (Homo sapiens, UniProt Q01892 1-262); conditions: protein: recombinant; tags: N-terminal GST; dsDNA, one strand shown
# Method in brief: as §1
# [9] = target: T6, ELK3 (Homo sapiens, UniProt P41970 1-407); conditions: protein: recombinant; tags: N-terminal GST; dsDNA, one strand shown
# T6 sequence: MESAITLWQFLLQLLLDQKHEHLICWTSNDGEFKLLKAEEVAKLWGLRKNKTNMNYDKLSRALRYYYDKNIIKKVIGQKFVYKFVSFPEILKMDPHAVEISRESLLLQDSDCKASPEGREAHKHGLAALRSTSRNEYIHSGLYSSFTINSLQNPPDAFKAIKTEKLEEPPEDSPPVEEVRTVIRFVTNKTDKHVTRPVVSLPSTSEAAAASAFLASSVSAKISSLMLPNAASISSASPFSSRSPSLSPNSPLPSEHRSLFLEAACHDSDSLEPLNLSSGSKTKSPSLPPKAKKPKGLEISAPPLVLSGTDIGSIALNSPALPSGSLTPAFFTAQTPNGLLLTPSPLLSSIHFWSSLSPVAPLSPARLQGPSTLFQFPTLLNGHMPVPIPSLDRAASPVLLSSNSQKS
# Method in brief: as §1
# [10] = target: T7, FEV (Homo sapiens, UniProt Q99581 1-238); conditions: protein: recombinant; tags: N-terminal GST; dsDNA, one strand shown
# T7 sequence: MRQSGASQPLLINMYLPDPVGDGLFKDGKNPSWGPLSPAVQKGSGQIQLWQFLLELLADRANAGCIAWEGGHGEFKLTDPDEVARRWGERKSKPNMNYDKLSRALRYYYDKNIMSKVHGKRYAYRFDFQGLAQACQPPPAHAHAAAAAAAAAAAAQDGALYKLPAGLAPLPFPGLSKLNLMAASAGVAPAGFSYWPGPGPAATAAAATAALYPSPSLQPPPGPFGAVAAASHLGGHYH
# Method in brief: as §1
# [11] = target: ETV5 (Homo sapiens, UniProt P41161 1-510); conditions: protein: recombinant; tags: N-terminal GST; dsDNA, one strand shown
# Method in brief: as §1
# [12] = target: HSF1 (Homo sapiens, UniProt Q00613 1-529); conditions: protein: recombinant; tags: N-terminal GST; chain copies: 3; dsDNA, one strand shown
# Method in brief: as §1
# [13] = target: T8, SPIC (Homo sapiens, UniProt Q8N5J4 1-248); conditions: protein: recombinant; tags: N-terminal GST; dsDNA, one strand shown
# T8 sequence: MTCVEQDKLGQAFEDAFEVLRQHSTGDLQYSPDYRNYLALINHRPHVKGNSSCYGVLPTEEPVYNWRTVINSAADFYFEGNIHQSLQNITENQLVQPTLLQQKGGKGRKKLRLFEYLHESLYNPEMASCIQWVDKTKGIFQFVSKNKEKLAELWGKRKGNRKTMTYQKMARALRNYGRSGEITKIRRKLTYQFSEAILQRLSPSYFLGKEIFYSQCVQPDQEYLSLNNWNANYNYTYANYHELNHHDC
# Method in brief: as §1
# [14] = target: ELF4 (Homo sapiens, UniProt Q99607 1-663); conditions: protein: recombinant; tags: N-terminal GST; dsDNA, one strand shown
# Method in brief: as §1
# [15] = target: T9, ELK4 (Homo sapiens, UniProt P28324-2 1-405); conditions: protein: recombinant; tags: N-terminal GST; dsDNA, one strand shown
# T9 sequence: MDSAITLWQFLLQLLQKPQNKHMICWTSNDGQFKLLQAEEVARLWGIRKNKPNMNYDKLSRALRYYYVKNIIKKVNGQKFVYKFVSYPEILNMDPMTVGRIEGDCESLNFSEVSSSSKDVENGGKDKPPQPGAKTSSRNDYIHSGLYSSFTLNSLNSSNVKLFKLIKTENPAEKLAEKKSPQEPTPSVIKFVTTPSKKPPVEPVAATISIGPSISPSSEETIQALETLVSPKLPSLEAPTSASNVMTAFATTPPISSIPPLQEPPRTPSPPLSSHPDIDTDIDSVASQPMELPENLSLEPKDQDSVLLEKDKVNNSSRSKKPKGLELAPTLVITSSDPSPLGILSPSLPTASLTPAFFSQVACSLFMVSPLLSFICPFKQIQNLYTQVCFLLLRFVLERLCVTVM
# Method in brief: as §1
# [16] = target: T10, ETV2 (Homo sapiens, UniProt O00321 1-342); conditions: protein: recombinant; tags: N-terminal GST; dsDNA, one strand shown
# T10 sequence: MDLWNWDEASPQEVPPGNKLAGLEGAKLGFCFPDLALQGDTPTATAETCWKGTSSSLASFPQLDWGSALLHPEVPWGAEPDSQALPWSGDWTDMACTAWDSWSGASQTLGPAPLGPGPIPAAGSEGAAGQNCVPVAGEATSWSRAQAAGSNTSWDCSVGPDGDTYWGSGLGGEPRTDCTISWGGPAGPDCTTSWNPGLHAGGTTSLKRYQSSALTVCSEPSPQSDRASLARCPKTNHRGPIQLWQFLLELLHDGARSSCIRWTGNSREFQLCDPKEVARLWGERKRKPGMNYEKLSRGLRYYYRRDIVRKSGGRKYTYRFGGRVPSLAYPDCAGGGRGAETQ
# Method in brief: as §1
# [17] = target: T11, ELF3 (Homo sapiens, UniProt P78545 1-371); conditions: protein: recombinant; tags: N-terminal GST; dsDNA, one strand shown
# T11 sequence: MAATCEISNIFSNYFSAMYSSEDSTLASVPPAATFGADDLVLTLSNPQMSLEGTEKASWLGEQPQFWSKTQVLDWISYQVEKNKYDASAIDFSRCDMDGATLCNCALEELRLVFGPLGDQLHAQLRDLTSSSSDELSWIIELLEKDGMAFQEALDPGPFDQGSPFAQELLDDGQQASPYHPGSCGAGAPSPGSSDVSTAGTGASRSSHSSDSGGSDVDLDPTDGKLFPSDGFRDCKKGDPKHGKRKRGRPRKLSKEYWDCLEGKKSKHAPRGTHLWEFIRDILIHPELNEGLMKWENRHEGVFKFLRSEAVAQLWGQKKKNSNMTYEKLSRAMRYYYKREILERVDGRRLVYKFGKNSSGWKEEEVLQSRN
# Method in brief: as §1
# [18] = target: CRX (Homo sapiens, UniProt O43186 1-299); conditions: protein: recombinant; tags: N-terminal GST; dsDNA, one strand shown
# Method in brief: as §1
# [19] = target: ETV1 (Homo sapiens, UniProt P50549 1-477); conditions: protein: recombinant; tags: N-terminal GST; dsDNA, one strand shown
# Method in brief: as §1
# Chain of ETV1 (P50549 whole entry): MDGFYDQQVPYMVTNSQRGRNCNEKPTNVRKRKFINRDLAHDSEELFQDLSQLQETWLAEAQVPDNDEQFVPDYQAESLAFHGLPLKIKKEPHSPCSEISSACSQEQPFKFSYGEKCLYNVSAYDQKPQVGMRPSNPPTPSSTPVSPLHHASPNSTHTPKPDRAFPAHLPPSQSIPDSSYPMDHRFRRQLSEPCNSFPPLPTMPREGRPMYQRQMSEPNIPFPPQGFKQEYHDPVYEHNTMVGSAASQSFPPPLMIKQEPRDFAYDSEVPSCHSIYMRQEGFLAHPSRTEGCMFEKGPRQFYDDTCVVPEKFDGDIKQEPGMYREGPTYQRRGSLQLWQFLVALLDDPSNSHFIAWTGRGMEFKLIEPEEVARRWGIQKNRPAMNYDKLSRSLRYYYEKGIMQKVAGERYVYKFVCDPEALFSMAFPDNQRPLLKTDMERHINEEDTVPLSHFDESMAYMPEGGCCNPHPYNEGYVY
# Chain of ELF4 (Q99607 whole entry): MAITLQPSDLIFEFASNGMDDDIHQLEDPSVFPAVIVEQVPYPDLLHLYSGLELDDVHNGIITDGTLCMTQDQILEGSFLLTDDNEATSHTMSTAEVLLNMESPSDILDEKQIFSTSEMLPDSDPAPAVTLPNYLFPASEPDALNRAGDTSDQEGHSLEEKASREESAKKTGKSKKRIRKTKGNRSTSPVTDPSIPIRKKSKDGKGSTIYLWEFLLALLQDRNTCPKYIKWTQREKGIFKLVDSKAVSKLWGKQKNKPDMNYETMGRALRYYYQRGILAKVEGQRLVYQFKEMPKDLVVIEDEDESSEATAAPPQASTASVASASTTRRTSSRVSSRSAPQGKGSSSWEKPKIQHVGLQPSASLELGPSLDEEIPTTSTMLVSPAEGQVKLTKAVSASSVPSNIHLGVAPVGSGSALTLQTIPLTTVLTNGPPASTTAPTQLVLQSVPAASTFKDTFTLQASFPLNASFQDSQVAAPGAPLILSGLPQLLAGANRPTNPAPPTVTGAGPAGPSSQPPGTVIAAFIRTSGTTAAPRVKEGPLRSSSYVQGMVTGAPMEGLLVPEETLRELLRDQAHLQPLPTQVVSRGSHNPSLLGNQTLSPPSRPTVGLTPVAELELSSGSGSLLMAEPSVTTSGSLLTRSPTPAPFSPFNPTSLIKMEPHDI
# Chain of CRX (O43186 whole entry): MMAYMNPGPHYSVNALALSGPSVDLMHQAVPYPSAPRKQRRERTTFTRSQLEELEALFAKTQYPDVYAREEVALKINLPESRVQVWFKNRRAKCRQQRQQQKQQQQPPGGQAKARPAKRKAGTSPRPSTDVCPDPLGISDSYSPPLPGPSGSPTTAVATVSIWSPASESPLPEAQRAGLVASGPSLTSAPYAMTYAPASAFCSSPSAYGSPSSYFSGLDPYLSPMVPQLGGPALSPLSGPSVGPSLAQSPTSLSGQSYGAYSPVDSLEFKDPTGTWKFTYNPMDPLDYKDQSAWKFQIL
# Chain of HSF1 (Q00613 whole entry): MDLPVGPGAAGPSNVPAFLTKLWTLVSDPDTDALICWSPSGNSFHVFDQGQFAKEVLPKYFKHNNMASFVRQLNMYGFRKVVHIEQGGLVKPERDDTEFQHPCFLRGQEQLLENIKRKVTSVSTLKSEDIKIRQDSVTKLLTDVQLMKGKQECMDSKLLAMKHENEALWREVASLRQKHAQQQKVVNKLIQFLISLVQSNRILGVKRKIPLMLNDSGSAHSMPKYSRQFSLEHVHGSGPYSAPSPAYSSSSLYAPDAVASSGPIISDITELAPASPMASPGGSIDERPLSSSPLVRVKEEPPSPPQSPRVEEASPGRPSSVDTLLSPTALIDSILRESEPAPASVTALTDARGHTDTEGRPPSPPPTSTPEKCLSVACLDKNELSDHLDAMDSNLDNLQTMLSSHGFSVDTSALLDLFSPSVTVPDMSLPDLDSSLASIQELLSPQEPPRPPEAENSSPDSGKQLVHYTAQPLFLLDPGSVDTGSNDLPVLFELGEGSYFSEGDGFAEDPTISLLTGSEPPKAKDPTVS
# Chain of SPIB (Q01892 whole entry): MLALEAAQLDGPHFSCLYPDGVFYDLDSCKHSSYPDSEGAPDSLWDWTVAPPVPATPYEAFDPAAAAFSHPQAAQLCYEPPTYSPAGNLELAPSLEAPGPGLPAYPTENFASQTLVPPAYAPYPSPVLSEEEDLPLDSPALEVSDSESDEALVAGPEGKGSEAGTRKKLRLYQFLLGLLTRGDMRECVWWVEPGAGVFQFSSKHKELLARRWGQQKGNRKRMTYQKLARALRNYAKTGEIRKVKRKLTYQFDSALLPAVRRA
# Chain of ELF1 (P32519 whole entry): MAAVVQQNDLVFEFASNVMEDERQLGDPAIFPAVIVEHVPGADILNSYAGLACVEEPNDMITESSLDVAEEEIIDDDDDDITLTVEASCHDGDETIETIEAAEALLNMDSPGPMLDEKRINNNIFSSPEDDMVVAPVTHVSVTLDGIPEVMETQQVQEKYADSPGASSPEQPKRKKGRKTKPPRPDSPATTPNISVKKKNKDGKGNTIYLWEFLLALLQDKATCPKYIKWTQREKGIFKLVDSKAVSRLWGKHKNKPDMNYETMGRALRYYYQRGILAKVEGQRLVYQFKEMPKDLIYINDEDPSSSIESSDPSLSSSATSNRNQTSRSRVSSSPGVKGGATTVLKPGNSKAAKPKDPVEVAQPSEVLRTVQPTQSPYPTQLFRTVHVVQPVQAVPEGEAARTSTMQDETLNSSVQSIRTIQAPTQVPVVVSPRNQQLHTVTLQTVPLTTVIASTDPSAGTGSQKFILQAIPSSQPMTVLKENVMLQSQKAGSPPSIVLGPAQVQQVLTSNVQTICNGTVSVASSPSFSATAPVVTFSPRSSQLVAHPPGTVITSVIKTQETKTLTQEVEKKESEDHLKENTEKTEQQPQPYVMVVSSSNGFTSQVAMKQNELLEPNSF
# Chain of ETV5 (P41161 whole entry): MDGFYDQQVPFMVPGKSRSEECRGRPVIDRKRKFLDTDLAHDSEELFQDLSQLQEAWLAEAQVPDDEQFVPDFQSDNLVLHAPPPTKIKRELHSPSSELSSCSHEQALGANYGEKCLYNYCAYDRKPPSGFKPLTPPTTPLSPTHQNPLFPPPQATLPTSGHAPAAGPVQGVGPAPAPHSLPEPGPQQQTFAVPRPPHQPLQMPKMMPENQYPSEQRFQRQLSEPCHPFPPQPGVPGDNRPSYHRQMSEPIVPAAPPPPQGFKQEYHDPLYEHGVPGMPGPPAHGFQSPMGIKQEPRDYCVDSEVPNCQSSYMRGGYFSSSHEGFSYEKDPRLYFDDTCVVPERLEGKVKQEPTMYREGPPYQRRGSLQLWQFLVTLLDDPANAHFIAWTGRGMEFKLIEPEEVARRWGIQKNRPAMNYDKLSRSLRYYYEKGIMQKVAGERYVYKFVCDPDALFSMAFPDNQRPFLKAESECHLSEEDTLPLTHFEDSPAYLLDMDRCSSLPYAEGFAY
sequence,measurement,setting,value
TAACCC,binding signal,[1],"1.31 fold enrichment (6-mer frequency, TF over GST control)"
same,binding signal,[2],"1.4 fold enrichment (6-mer frequency, TF over GST control)"
same,binding signal,[3],"1.25 fold enrichment (6-mer frequency, TF over GST control)"
same,binding signal,[4],"1.23 fold enrichment (6-mer frequency, TF over GST control)"
same,binding signal,[5],"1.28 fold enrichment (6-mer frequency, TF over GST control)"
same,binding signal,[6],"1.25 fold enrichment (6-mer frequency, TF over GST control)"
same,binding signal,[7],"1.18 fold enrichment (6-mer frequency, TF over GST control)"
same,binding signal,[8],"1.21 fold enrichment (6-mer frequency, TF over GST control)"
same,binding signal,[9],"1.38 fold enrichment (6-mer frequency, TF over GST control)"
same,binding signal,[10],"1.26 fold enrichment (6-mer frequency, TF over GST control)"
same,binding signal,[11],"1.31 fold enrichment (6-mer frequency, TF over GST control)"
same,binding signal,[12],"1.3 fold enrichment (6-mer frequency, TF over GST control)"
same,binding signal,[13],"1.35 fold enrichment (6-mer frequency, TF over GST control)"
same,binding signal,[14],"1.32 fold enrichment (6-mer frequency, TF over GST control)"
same,binding signal,[15],"1.2 fold enrichment (6-mer frequency, TF over GST control)"
same,binding signal,[16],"1.17 fold enrichment (6-mer frequency, TF over GST control)"
same,binding signal,[17],"1.29 fold enrichment (6-mer frequency, TF over GST control)"
same,binding signal,[18],"1.77 fold enrichment (6-mer frequency, TF over GST control)"
same,binding signal,[19],"1.29 fold enrichment (6-mer frequency, TF over GST control)"
